Potency and affinity values are given separately.
Test: inhibitors of CD8+ T cell–vesicle binding, dose response, mouse 2C CD8+ T cells, flow cytometry (AID 485284);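 further: drosophila derived vesicles carrying Ld MHC with QL9 peptide plus B7-1 and ICAM-1; vesicle binding seen as anti-B7-1 PE fluorescence on CD8 gated cells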
Settings: 2C mouse CD8+ T cell-exosome binding; at 45 µM (top of the series)

Q: With O=C(NC1CCCCCC1)C1CCN(S(=O)(=O)c2ccccc2)CC1 as the compound, how does the binding remaining, % of control read?
A: 137%

Q: For COC(=O)CN1C(=S)N(C)C(=O)C1CC(=O)Nc1ccccc1 (centres undefined), which binding remaining, % of control is on record?
A: 123%

Q: With O=C(COC(=O)c1ccc(S(=O)(=O)N2CCOCC2)cc1)Nc1ccccc1OC(F)F as the compound, how does the binding remaining, % of control read?
A: 20.5%

Q: With COc1ccc(NS(=O)(=O)c2cc(NC(=O)C3CC3)ccc2N2CCCCC2)cc1 as the compound, how does the binding remaining, % of control read?
A: 49.3%

Q: With CCOc1ccc(C(=O)NNC(=O)CN2C(=O)C3CC=CCC3C2=O)cc1OC (centres undefined) as the compound, how does the binding remaining, % of control read?
A: 194%

Q: Which binding remaining, % of control does the source give for Cc1c(NS(=O)(=O)CC23CCC(CC2=O)C3(C)C)c(=O)n(-c2ccccc2)n1C (centres undefined) here?
A: 21%

Q: For COc1ccc(NC(=O)Nc2c(O)ccc3ccccc23)cc1, which binding remaining, % of control is on record?
A: 76.2%

Q: Which binding remaining, % of control does the source give for Cc1ccc(S(=O)(=O)c2c(N)n(NC(=O)c3ccccc3C)c3nc4ccccc4nc23)cc1 here?
A: 100%

Q: Which binding remaining, % of control does the source give for O=C(CN1C(=O)NC2(CCCCCC2)C1=O)N1CCN(c2ccccc2)CC1 here?
A: 158%

Q: For c1ccc(COc2ccc(OCCN3CCCCC3)cc2)cc1, which binding remaining, % of control is on record?
A: 112%

Q: With COc1ccccc1CNC(=O)c1ccc(N(C)S(=O)(=O)c2ccc(C)cc2)cc1 as the compound, how does the binding remaining, % of control read?
A: 156%

Q: Which binding remaining, % of control does the source give for COc1ccc(CNC(=O)c2cccnc2SC)cc1OC here?
A: 132%

Q: With CCN(CC)C(=O)N1CCN(S(=O)(=O)c2ccc(C)cc2)CC1 as the compound, how does the binding remaining, % of control read?
A: 112%

Q: For COc1ccc(C(=O)NNC(=O)CSc2nnnn2C)cc1, which binding remaining, % of control is on record?
A: 181%

Q: With O=C(NNC(=S)NC(=O)c1ccco1)c1ccc(F)cc1 as the compound, how does the binding remaining, % of control read?
A: 159%

Q: With N#Cc1cccc(NC(=O)CN2C(=O)NC3(CCCCCC3)C2=O)c1 as the compound, how does the binding remaining, % of control read?
A: 176%

Q: Which binding remaining, % of control does the source give for C=CCN(c1ccc(Br)cc1C(=O)OC)S(C)(=O)=O here?
A: 115%

Q: Which binding remaining, % of control does the source give for O=C(Nn1cnc2ccccc2c1=O)C1CCCCC1 here?
A: 106%

Q: With CN(C)S(=O)(=O)c1cccc(-n2sc3ccccc3c2=O)c1 as the compound, how does the binding remaining, % of control read?
A: 73.9%

Q: Which binding remaining, % of control does the source give for CCCCOc1ccc(C(=O)NCC(=O)N2CCN(C(=O)c3ccco3)CC2)cc1 here?
A: 23.6%

Q: With COc1ccc([C@H]2CC(=O)C=C(/C=C/c3ccccc3)C2)cc1 as the compound, how does the binding remaining, % of control read?
A: 52.1%

Q: Which binding remaining, % of control does the source give for O=C(/C=C/c1ccccc1Cl)NCCc1ccccc1 here?
A: 116%

Q: Which binding remaining, % of control does the source give for CC(C)[C@H]1C(=O)Nc2ccccc2N1C(=O)N[C@@H](Cc1ccccc1)C(=O)N[C@@H](Cc1ccccc1)C(=O)O here?
A: 168%

Q: With CN(CC(=O)Nc1cccc(F)c1)C(=O)c1ccc(S(=O)(=O)N2CCCC2)cc1 as the compound, how does the binding remaining, % of control read?
A: 21.6%

Q: With CCOC(=O)c1cc2occc2n1CC(=O)NC1CCC(C)CC1 (centres undefined) as the compound, how does the binding remaining, % of control read?
A: 77%

Q: With CCCNC(=O)c1nc2ncc(Br)cn2n1 as the compound, how does the binding remaining, % of control read?
A: 153%

Q: For O=C1N=C(N2CCOCC2)S/C1=C\c1cccs1, which binding remaining, % of control is on record?
A: 99.5%

Q: With O=C(CN1C(=O)NC2(CCCCCC2)C1=O)N1CCN(c2ccc(F)cc2)CC1 as the compound, how does the binding remaining, % of control read?
A: 110%

Q: Which binding remaining, % of control does the source give for CCOc1ccc(Cl)cc1/C=N/NC(=O)c1ccccc1 here?
A: 35.5%

Q: With CCOc1ccc(NC(=O)CN(C)C(=O)c2ccc(N3CCOCC3)c([N+](=O)[O-])c2)cc1OCC as the compound, how does the binding remaining, % of control read?
A: 134%

Q: For CCC(C)S(=O)(=O)c1snnc1C (centres undefined), which binding remaining, % of control is on record?
A: 164%

Q: Which binding remaining, % of control does the source give for CN(C)S(=O)(=O)N1CCN(S(=O)(=O)N(C)C)CC1 here?
A: 55.7%

Q: Which binding remaining, % of control does the source give for CCN(Cc1ccccc1)C(=O)c1ccc(C)c(S(=O)(=O)N2CCCCC2)c1 here?
A: 92.8%

Q: For Cc1cccc(N(C(=O)c2snc(C(N)=O)c2N)C(C(=O)NCC2CCCO2)c2ccc(N(C)C)cc2)c1C (centres undefined), which binding remaining, % of control is on record?
A: 22.8%
